Test [1] can be described thus: Counterscreen for APE1 Inhibitors: Fluorescent Dye Displacement Validation Assay (AID 1707).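 Note: plate controls were ThO with dsDNA and no compound for no effect and ThO without dsDNA for full effect.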 In short, it runs like this:
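ThO 250 nM + dsDNA 50 nM (THF abasic site, 5'-TAMRA), Tris-HCl pH7.5/50mM NaCl/2 mM MgCl2/0.01% Tween-20; compounds pin-transferred; ex 480/em 540 nm endpoint. Neutral = no compound; no-DNA ThO wells = negative control.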

Test [2] deals with Endonuclease 4 (Escherichia coli (strain K12)) (UniProt P0A6C1). Kind of test: Counterscreen for APE1 Inhibitors: qHTS Validation Assay for Inhibitors of Endonuclease IV (AID 1708). Note: % is set by controls: 0 for no effect and ±100 for the full control effect. In short, it runs like this:
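Concentration-response counterscreen run identically to the APE1 assay: 15 min room-temperature preincubation of 2 nM enzyme with compound, reaction started with 50 nM quenched abasic DNA, progress taken from kinetic fluorescence.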
In general terms: A counterscreen serves to expose hits that act by an unwanted route or on another target.

The nature of test [3]: qHTS for differential inhibitors of proliferation of Plasmodium falciparum line 3D7 (AID 1876). Note: potency is the fitted concentration of half-maximal effect.
The nature of test [4]: qHTS for differential inhibitors of proliferation of Plasmodium falciparum line Dd2 (AID 1882). Note: nearly all actives have a fitted effect of over 65% in size. Note: potency is the fitted concentration of half-maximal effect. To be noted: Potency: Plasmodium falciparum Dd2 proliferation inhibition. In short, it runs like this: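 Dd2-infected erythrocytes (0.3% parasitemia, 2.5% hematocrit final) incubated with compound 72 h at 37 C, 5% CO2; lysed with saponin/Triton buffer containing SYBR Green I, incubated overnight in the dark, then read by fluorescence (485/535 nm). Normalized to 0.29 uM artemisinin and DMSO.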
Background: Quantitative high-throughput screening tests each substance at several concentrations.

A short description of test [5]: qHTS for differential inhibitors of proliferation of Plasmodium falciparum line W2 (AID 1883).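 Note: parasites grown with compound for 72 h before lysis and staining.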 Note: potency is the fitted concentration of half-maximal effect. The following applies: Potency: Plasmodium falciparum W2 proliferation inhibition.
The nature of test [6]: qHTS for differential inhibitors of proliferation of Plasmodium falciparum line HB3 (AID 1886).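 Note: parasites grown with compound for 72 h before SYBR Green readout.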 Note: potency is the fitted concentration of half-maximal effect. The following applies: Potency: Plasmodium falciparum HB3 proliferation inhibition.
In test [7] the target is ATP-dependent DNA helicase Q1 (Homo sapiens) (UniProt P46063). The test is described as follows: qHTS Validation Assay for Inhibitors of RecQ-Like Dna Helicase 1 (RECQ1) (AID 2353).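 Note: plate controls were DMSO vehicle for no effect and enzyme-free control for full effect.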 In short, it runs like this:
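50 nM RECQ1T1 preincubated 15 min with compound in Tris pH 8.0 buffer with MgCl2, DTT, Tween-20 and 2.5 ug/ml poly(dI-dC); started with 200 nM TAMRA/BHQ-2 forked duplex and 2 mM ATP. Unwinding read as fluorescence (525/598 nm), two reads 2 h apart.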

Test [8] in a line: Quantitative high throughput screen for delayed death inhibitors of the malarial parasite plastid, 96 hour incubation (AID 488745). Note: nearly all actives have a fitted effect of over 70% in size. Note: potency is the fitted concentration of half-maximal effect. In short, it runs like this: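 Luciferase-expressing P. falciparum in erythrocytes (2% hematocrit, 0.1% parasitemia) incubated with compound for 96 h at 37 C, 5% CO2, in RPMI 1640 with 0.5% Albumax. Growth inhibition read as decreased luminescence.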

Test [9] addresses M-phase phosphoprotein 8 (Homo sapiens) (UniProt Q99549). The test is described as follows: qHTS Validation Assay for Inhibitors for MPP8 Chromodomain Interactions with Methylated Histone Tails (AID 488949).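 Note: 50 nM MPP8 with 50 nM peptide preformed then compounds added for 30 min; AlphaScreen signal from MPP8 chromodomain bound to biotinylated H3K9me3 peptide; top concentration of the series differs between compounds; % is set by controls: 0 for no effect and ±100 for the full control effect; nearly all actives have a fitted effect of over 55% in size.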 Put shortly:
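Chemiluminescent proximity assay: histidine-tag capture via nickel acceptor beads, biotin peptide via streptavidin donor beads. Protein and peptide each at 50 nM, pH 7.4, with 30 min incubations at room temperature for complex formation, compound exposure and bead binding.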

The target in test [10] is Transient receptor potential cation channel subfamily V member 1 (Homo sapiens) (UniProt Q8NER1). Kind of test: HTS Assay for Compounds that Act as Enhancers of the Vanilloid Receptor 1 (AID 488979). Note: 0% is about no effect. Put shortly: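 TRPV1-expressing cells loaded with Fluo-8 calcium dye; compounds added and calcium influx read kinetically for 3 min (agonist phase), then capsaicin at EC20 added and read 2 min more for enhancement. Fluorescence ex 480/em 520 nm.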

Test [11] deals with Thyrotropin receptor (Homo sapiens) (UniProt P16473). Kind of test: qHTS Assay for Antagonists of the Thyroid Stimulating Hormone Receptor (AID 488980). Note: series mostly up to about 58 µM; 0% is about no effect. Put shortly:
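Inhibition of TSH-stimulated cAMP accumulation was quantified by homogeneous time-resolved FRET in TSHR-transfected HEK293 cells. Agonist: TSH, 4 nM final (EC80).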

For test [12], the target named is Thyrotropin-releasing hormone receptor (Homo sapiens) (UniProt P34981). Kind of test: qHTS for Small Molecule Agonists and Allosteric Enhancers of Human TRH Receptor: Validation Screen for Agonists (AID 493127;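 active = calcium activation more than 3 SD above the typical response in the agonist read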; note: 0% is about no effect). The following applies: TRH receptor agonist cell assay; at 2 µM; stronger effect = higher value. In short, it runs like this:
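TRHR cells loaded with fluo-8 calcium dye; FDSS kinetic fluorescence (Ex 480/Em 530) read at 1 s/cycle after 23 nL compound addition. Agonist-mode calcium response recorded before the 10 nM TRH (EC20) addition.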

Test [13] addresses Galactokinase (Homo sapiens) (UniProt P51570). Kind of test: qHTS Validation Assay for Inhibitors of Human Galactokinase (GALK) (AID 493189). Note: 0% is about no effect. In short, it runs like this: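 Enzyme activity is inferred from ATP consumption: human GALK phosphorylates galactose (100 uM) using 35 uM ATP for 1 h at room temperature, and luciferase-based Kinase-Glo Plus reports unconsumed ATP.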
Test [14] concerns the target Voltage-gated inwardly rectifying potassium channel KCNH2 (Homo sapiens) (UniProt Q12809). The test is described as follows: qHTS Assay for Small Molecule Inhibitors of the Human hERG Channel Activity (AID 588834).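 Note: top concentration of the series differs between compounds; % is set by controls: 0 for no effect and ±100 for the full control effect; lower thallium flux fluorescence means stronger hERG block; nearly all actives have a fitted effect of over 50% in size.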 In short, it runs like this:
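Blockade is seen as reduced FluxOR thallium-flux fluorescence in U2OS cells expressing hERG from a BacMam construct, in Opti-MEM with 2% FCS. Concentration-response data fitted to the Hill equation for AC50.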

Test [15] addresses Rap guanine nucleotide exchange factor 4 (Homo sapiens) (UniProt Q8WZA2). The test is described as follows: Confirmatory qHTS for agonist of cAMP-regulated guanine nucleotide exchange factor 4 (EPAC2) (AID 1645884).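 Note: nucleotide exchange releases bodipy-GDP from Rap1 and this lowers its fluorescence; % is set by controls: 0 for no effect and ±100 for the full control effect; nearly all actives have a fitted effect of over 65% in size.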
Test [16] can be described thus: Confirmation and Secondary Assay for Modulators of Hemoglobin Beta Chain Splicing at IVS2 705 locus (AID 930).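 Note: HeLa cells stably expressing the EGFP-705 splicing reporter; series mostly up to about 46 µM; % of control where 0% means no effect.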 Put shortly:
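HeLa cells stably carrying EGFP interrupted by mutant beta-globin IVS2-705 intron (CMV-driven) were seeded at 500 cells/well, treated next day with compound for 2 days at 37C; corrected splicing restores EGFP, read as total peak GFP intensity per well.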

Test [17] concerns the target DNA repair nuclease/redox regulator APEX1 (Homo sapiens) (UniProt P27695). Kind of test: qHTS Validation Assay for Inhibitors of the Human Apurinic/apyrimidinic Endonuclease 1 (APE1) (AID 1705;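 note: TAMRA fluorescence gain over two minutes as APE1 cuts a quenched THF abasic duplex; series mostly up to about 57 µM; % is set by controls: 0 for no effect and ±100 for the full control effect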). Put shortly: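 Substrate: 50 nM final fluorophore/quencher THF-abasic duplex. Enzyme preincubated with compounds 15 min, RT. Progress derived from fluorescence difference, third minus first kinetic read.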

For test [18], the target named is Ferritin light chain (Equus caballus) (UniProt P02791). The test is described as follows: qHTS Validation Assay for Identification of Novel General Anesthetics (AID 2323). Note: series mostly up to about 77 µM; % is set by controls: 0 for no effect and ±100 for the full control effect. Put shortly:
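Normalized fluorescence response, scaled between free 1-AMA and 1-AMA/apoferritin complex, fitted to a four-parameter Hill equation for concentration-effect values. Binding mix: 10 uM horse-spleen apoferritin, 50% saturated 1-AMA in PBS; read 380/535 nm after 10 min.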

Test [19] in a line: Validation screen for small molecules that induce DNA re-replication in MCF 10A normal breast cells (AID 463097). Note: 0% is about no effect; nearly all actives have a fitted effect of over 60% in size. In short, it runs like this:
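Following 48 hr compound incubation (37 C, 5% CO2), MCF 10A cells receive Hoechst for 40 min at 37 C. Nuclei are then scanned (excitation 405 nm, emission 500-530 nm) for total fluorescence intensity.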

Test [20] deals with Cytochrome P450 2D6 (Homo sapiens) (UniProt P10635). The test is described as follows: qHTS Assay for Inhibitors and Substrates of Cytochrome P450 2D6 (AID 891). Note: nearly all actives have a fitted effect of over 60% in size. Note: potency is the fitted concentration of half-maximal effect. Put shortly:
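Human CYP2D6 (5 nM) with 30 uM Luciferin-ME EGE (at Km) in 100 mM KPO4, compound preincubated 10 min, then NADPH regeneration system for 60 min at room temperature. Luciferin read by luminescence; normalized to 1.43 uM quinidine.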

A number with no mark means an inactive call. Inconclusive results are not listed. The source made the active and inactive calls. Unless noted, calls come from the whole dose curve; as a rule, active = well fitted curve in the direction sought with a large enough effect; inconclusive = small, poorly fitted or top-dose-only effect, or another doubt; inactive = no such curve, though single readings can be large; an effect the other way counts as inactive or inconclusive.

Thyrotropin-releasing hormone receptor (Homo sapiens), sequence (P34981 whole entry, looked up): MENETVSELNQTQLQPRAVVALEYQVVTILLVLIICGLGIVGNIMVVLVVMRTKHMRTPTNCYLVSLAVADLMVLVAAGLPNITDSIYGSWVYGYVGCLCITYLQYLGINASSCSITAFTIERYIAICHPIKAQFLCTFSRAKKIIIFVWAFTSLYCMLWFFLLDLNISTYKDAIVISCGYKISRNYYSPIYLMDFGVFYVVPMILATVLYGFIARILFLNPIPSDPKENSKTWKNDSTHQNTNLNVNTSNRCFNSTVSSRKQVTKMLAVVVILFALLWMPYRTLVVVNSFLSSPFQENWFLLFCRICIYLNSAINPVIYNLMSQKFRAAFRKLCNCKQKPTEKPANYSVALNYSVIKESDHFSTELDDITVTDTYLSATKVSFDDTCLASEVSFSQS
Galactokinase (Homo sapiens), sequence (P51570 whole entry, looked up): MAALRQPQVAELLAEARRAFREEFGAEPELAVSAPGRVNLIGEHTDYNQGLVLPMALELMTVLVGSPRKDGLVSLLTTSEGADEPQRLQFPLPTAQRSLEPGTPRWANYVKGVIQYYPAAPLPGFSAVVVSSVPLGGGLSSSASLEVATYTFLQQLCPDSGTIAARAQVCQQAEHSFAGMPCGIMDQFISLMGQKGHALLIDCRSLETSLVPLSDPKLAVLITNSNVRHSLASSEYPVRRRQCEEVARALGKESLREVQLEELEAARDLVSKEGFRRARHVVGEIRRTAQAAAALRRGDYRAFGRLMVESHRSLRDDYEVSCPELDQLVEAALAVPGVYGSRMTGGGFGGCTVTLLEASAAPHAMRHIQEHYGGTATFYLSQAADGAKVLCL
Voltage-gated inwardly rectifying potassium channel KCNH2 (Homo sapiens), sequence (Q12809 whole entry, looked up): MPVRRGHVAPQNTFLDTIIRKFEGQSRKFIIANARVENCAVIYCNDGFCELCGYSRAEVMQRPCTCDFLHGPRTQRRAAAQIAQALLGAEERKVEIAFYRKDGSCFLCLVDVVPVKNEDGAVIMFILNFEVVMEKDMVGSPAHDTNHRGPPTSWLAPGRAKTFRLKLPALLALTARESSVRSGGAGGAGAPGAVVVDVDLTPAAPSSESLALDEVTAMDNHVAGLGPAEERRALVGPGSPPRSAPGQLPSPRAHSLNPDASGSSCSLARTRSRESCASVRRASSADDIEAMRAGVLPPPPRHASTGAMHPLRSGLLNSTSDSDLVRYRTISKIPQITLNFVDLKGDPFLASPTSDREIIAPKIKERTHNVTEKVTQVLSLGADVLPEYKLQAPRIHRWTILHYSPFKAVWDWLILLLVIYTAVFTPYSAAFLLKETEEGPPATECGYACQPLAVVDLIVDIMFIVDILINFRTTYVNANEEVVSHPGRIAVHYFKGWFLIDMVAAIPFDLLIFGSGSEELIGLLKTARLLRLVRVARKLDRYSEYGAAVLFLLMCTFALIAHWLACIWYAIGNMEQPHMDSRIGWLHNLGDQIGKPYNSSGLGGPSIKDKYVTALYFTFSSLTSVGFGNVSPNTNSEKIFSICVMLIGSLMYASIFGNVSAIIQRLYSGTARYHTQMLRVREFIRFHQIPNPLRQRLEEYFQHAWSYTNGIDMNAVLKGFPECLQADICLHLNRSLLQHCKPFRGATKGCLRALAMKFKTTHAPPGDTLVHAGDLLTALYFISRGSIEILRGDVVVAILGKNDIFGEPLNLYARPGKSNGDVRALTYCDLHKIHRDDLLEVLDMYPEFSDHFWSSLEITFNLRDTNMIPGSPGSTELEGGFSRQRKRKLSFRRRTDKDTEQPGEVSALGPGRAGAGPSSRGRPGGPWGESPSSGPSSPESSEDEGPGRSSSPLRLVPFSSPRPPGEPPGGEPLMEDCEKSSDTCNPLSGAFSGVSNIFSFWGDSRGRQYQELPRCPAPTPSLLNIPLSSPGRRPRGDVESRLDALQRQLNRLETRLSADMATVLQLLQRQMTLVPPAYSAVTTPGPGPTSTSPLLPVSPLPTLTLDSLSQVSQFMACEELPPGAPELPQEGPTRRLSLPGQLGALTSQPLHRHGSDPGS
DNA repair nuclease/redox regulator APEX1 (Homo sapiens), sequence (P27695 whole entry, looked up): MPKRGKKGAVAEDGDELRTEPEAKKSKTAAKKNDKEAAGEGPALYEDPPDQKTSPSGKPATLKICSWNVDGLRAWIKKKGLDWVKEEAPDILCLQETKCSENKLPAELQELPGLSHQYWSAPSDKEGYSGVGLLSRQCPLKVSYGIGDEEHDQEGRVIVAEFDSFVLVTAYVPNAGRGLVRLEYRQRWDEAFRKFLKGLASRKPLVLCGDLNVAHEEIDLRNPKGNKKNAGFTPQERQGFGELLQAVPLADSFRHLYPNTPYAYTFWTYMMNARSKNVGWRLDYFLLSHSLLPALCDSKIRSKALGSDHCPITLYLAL
Ferritin light chain (Equus caballus), sequence (P02791 2-175 limits assumed): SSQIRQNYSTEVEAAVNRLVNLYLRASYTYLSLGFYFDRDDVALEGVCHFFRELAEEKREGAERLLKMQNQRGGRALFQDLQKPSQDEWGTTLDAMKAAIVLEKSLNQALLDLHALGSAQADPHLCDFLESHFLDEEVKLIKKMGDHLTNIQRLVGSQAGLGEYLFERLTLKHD
Cytochrome P450 2D6 (Homo sapiens), sequence (P10635 whole entry, looked up): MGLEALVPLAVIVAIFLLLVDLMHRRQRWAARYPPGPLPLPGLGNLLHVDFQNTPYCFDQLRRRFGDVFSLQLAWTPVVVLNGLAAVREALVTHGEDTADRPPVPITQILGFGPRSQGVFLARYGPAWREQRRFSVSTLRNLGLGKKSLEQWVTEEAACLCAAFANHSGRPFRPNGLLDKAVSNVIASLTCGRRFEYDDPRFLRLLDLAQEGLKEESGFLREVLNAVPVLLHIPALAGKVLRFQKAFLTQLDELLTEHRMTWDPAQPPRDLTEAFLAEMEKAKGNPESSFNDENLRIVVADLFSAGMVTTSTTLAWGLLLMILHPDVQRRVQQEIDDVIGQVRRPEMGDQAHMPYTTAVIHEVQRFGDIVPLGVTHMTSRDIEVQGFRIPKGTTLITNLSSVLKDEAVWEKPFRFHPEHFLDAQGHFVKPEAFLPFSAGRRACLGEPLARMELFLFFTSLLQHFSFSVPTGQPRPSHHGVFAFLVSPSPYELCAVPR
M-phase phosphoprotein 8 (Homo sapiens), sequence (Q99549 whole entry, looked up): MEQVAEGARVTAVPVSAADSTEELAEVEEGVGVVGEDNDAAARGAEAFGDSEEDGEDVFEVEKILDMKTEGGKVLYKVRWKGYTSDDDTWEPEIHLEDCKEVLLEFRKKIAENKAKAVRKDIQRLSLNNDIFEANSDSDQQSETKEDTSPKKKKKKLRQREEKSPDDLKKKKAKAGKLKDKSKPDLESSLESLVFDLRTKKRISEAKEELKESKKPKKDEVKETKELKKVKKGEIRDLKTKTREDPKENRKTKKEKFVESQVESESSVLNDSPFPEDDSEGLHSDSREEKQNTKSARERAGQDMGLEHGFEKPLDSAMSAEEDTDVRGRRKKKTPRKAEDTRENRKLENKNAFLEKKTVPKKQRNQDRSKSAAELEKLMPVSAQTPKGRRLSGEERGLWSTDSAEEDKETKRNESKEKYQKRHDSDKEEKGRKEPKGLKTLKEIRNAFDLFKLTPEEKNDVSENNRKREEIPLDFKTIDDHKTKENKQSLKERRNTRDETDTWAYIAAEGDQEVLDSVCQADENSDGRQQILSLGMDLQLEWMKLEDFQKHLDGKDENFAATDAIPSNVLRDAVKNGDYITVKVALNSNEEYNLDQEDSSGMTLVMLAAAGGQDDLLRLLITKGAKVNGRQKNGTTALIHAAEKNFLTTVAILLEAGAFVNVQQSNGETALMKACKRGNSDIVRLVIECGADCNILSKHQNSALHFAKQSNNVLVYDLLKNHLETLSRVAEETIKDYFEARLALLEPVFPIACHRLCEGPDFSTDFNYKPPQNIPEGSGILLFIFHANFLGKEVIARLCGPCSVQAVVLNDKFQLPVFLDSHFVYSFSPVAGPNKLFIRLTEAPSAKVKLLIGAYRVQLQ
Rap guanine nucleotide exchange factor 4 (Homo sapiens), sequence (Q8WZA2 whole entry, looked up): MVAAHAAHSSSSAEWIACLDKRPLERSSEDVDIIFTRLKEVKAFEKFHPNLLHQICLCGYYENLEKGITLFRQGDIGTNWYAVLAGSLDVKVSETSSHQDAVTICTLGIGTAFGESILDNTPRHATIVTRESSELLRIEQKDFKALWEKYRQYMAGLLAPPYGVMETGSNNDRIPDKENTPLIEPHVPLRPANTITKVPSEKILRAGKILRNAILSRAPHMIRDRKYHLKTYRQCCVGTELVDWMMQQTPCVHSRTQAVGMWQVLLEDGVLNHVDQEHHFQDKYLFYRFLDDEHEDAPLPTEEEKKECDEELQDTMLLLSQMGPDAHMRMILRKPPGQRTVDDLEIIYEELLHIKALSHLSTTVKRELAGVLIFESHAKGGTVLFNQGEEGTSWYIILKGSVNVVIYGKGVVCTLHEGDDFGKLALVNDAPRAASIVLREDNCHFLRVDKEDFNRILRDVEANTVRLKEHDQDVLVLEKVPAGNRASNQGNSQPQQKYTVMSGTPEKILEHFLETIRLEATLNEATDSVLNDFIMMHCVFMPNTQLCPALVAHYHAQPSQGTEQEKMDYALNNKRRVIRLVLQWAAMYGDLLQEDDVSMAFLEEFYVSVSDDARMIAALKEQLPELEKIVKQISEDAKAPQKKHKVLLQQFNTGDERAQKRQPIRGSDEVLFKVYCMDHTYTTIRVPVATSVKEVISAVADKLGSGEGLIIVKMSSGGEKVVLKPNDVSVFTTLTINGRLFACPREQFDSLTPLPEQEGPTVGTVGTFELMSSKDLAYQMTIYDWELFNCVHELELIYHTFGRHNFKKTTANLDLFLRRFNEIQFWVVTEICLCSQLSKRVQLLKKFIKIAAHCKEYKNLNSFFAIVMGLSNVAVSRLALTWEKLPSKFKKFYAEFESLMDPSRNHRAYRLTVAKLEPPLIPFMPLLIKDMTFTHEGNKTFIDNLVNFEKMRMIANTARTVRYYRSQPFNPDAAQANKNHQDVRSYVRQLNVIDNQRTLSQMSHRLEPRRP

Take `C[C@@H](Oc1ccc(Oc2cnc3ccc(Cl)cc3n2)cc1)C(=O)O`: the result in [1], in test [2], in test [7], in [10], in test [11] and in [13] was inactive. Moreover, the Potency result in test [3], in [4], in test [5], in test [6], in test [8] and in [9] was “inactive” in each case. In [14], the Potency entry was “inactive”. Also, the activation in test [12] is -0.0625%.
With `COc1ccc2c(c1)[C@@]1(C)CCC[C@](C)(CO)C1CC2` (some centres undefined), the Potency result in [15] was “inactive”.
On to `Nc1c2ccccc2nc2ccccc12` (tested in a mixture with another compound), for which the Potency entry in [15] is “inactive”.
In the case of `COC(=O)c1c(C)c2c(c(C)c1O)OC(=O)c1c(C)c(Cl)c(O)c(Cl)c1O2`, the result in [16] was inactive. The Potency entry in [15] is “inactive”.
Regarding `Cc1cccc2c3c(ccc12)C1=C(C(=O)C3=O)C(C)CO1` (centres undefined), the Potency entry in test [15] was “inactive”.
As for `CC1(C)[C@@H](O)CC[C@]2(C)C3C(=O)C=C4C5C[C@@](C)(C(=O)O)CC[C@]5(C)CC[C@@]4(C)[C@]3(C)CC[C@@H]12` (some centres undefined), the Potency entry in test [15] is “inactive”.
For the molecule `Nc1ncnc2c1nc(Br)n2C1O[C@H]2COP(=O)(O)O[C@@H]2C1O` (some centres undefined), the result in test [17], in test [1], in test [2], in [18], in [7] and in test [19] was inactive. For the same molecule, the outcome in [10], in test [11] and in [13] was inactive. In addition, the Potency in [5] is 5.62 µM (active); in [6], 6.31 µM (active). In addition, in test [12], the activation was 0.688%. For the same molecule, the Potency result in [14] was “inactive”.
For `CCCC1O[C@@H]2C[C@H]3[C@@H]4CCC5=CC(=O)C=C[C@]5(C)C4[C@@H](O)C[C@]3(C)[C@]2(C(=O)CO)O1` (some centres undefined), the molecule was classed as inactive in test [17], in test [1], in test [2], in [18], in test [7] and in [19]. Further, the result in [10] and in test [13] was inactive. Further, the Potency in [3] is 2.51 µM (active); in test [4], 5.01 µM (active); in [5], 2.51 µM (active); in test [6], 5.01 µM (active); in test [8] it was 2.94 µM (active). Besides, the Potency result in test [9] and in test [14] was “inactive” in each case. Besides, the activation in [12] was 2.06%.
Regarding `CC(C)=CCC/C(C)=C/CC/C(C)=C/CC/C(C)=C/CC/C(C)=C/CC/C(C)=C/CC/C(C)=C/CC/C(C)=C/CC/C(C)=C/CO`, in [16], the outcome was inactive.
Regarding `COc1cc2c3cc1Oc1c(OC)c(OC)cc4c1[C@@H](Cc1ccc(O)c(c1)Oc1ccc(cc1)C[C@@H]3N(C)CC2)N(C)CC4`, the Potency result in [20] is “inactive”.
Regarding `COc1cc(C)c(C(=O)Oc2cc(C)c(C(=O)O)c(O)c2C)c(OC)c1C`, the molecule was classed as inactive in [16]. Besides, in test [15], the Potency entry is “inactive”.
With `Nc1ncnc2c1ncn2[C@@H]1O[C@H](COP(=O)(O)OP(=O)(O)OP(=O)(O)OP(=O)(O)OC[C@@H]2O[C@H](n3cnc4c(N)ncnc43)[C@@H](O)[C@@H]2O)[C@H](O)[C@H]1O`, the molecule was called inactive in test [17], in test [1], in test [18], in [7], in test [19] and in [10]. For the same molecule, the molecule was called inactive in [11]. Further, the Potency entry in [4], in test [8], in test [9] and in [14] was “inactive” each time. Further, the activation in [12] is 13.9%.
On to `COc1ccccc1-c1nc(N(C)C)c2ccccc2n1`, for which the Potency in test [20] is 3.16 µM (active).
With `CN1CCN(c2ncc3nc(-c4cccc(C#N)c4)c(=O)n(C[C@H]4CCCO4)c3n2)CC1`, in [20], the Potency entry was “inactive”.
Same read-out and setting: for `COc1cccc(-c2ccc3ncnc(NCCc4c[nH]c5ccc(OC)cc45)c3c2)c1` the value was 2.51 µM (active); for `CN(C)Cc1ccccc1-c1cc(NCc2cccs2)ncn1`, 2 µM (active).
With `COc1ccccc1-c1nccc(NCc2ccccc2)n1`, the Potency in test [20] was 3.98 µM (active).
On the same count and under the same terms, under `COc1ccccc1CNc1ncnc2ccc(-c3ccoc3)cc12` stands 3.16 µM (active).
`O=c1ccc2ccc(O)cc2o1`: the molecule was classed as inactive in [16].
The same measure, in the same setting: under `O=C(Cc1cccs1)NC1C(=O)N2C(C(=O)[O-])=C(C[n+]3ccccc3)CSC12` (centres undefined) stands “inactive”.
Same read-out and setting: for `O=c1cc(-c2ccc(O)cc2)oc2cc(O[C@H]3OC(CO)C(O)C(O)C3O)cc(O)c12` (some centres undefined) the value was “inactive”.

These data come from PubChem BioAssay (NCATS).
